Hits are enriched below; roughly 1.5% of the tested compounds scored in any of these assays.
Eya2 inh = qHTS Assay for Inhibitors of the Phosphatase Activity of Eya2 | Protein phosphatase EYA2 (Homo sapiens), O00167 | recombinant Eya2, OMFP fluorescence dephosphorylation (OMFP is methylfluorescein phosphate) | Potency, µM (doses to about 76.9 µM), hits mostly inhibitors | actives 0.006% (n = 330,000) | AID 488837, 2010
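Eya2 protein (added as 0.2 uM solution) was preincubated with compound for 10 min at ambient temperature in 50 mM HEPES pH 7.5, 50 mM NaCl, 5 uM MgCl2, 0.05% BSA, 1 mM DTT. OMFP (added at 50 uM) then reacted 10 min; fluorescence read at 485/525 nm.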
GALK inh = qHTS Assay for Inhibitors of Human Galactokinase (GALK); P51570; Purified GALK, Kinase-Glo residual ATP luminescence; Potency, µM (top dose mostly 57.5 µM), hits mostly inhibitors; actives 0.007% (n = 270,000); AID 1868, 2009
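Quantitative HTS: GALK 5 nM, ATP 35 uM, galactose 100 uM, 1 h room temperature, then luciferase-based ATP detection.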
TrxR1 inh = qHTS Assay for Inhibitors of Mammalian Selenoprotein Thioredoxin Reductase 1 (TrxR1): qHTS; recombinant rTrxR1, NADPH fluorescence consumption, selenite substrate; Potency, µM (titrated, usually from 114 µM), actives largely listed as inhibitors; Thioredoxin reductase 1, cytoplasmic (Rattus norvegicus), O89049; actives 1% (n = 390,000); note: nearly all actives have a fitted effect of over 65% in size
Target sequence (O89049 whole entry, looked up): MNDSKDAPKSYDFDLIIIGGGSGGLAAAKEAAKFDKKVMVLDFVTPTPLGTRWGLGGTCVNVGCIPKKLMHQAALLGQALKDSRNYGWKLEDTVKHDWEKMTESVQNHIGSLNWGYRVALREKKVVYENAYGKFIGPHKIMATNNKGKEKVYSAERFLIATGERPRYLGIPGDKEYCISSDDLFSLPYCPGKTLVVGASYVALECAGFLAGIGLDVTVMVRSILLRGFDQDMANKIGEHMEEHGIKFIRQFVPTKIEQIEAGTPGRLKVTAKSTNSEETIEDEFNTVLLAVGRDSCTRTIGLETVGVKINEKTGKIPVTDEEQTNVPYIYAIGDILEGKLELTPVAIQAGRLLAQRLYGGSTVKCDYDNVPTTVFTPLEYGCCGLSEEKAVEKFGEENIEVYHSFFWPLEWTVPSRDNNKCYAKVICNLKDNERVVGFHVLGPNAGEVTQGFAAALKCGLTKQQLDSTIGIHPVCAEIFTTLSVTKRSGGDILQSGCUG
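Rat TrxR1 (90 nM in the dispensed reagent) was pre-reduced with 400 uM NADPH for 5 min at room temperature, then incubated with compound for 15 min. After 400 uM selenite was added, NADPH fluorescence (Ex 340/Em 450 nm) was followed for 8 min.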
TrxR1 substrate = qHTS Assay for Substrates of Mammalian Selenoprotein Thioredoxin Reductase 1 (TrxR1): qHTS. purified TrxR1 substrate turnover, NADPH consumption readout. Potency, µM (top dose mostly 114 µM). actives 0.01% (n = 390,000); note: nearly all actives have a fitted effect of over 50% in size
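Rat TrxR1, dispensed at 90 nM, was prereduced with 400 uM NADPH (final) for 5 min at ~22 deg C, then incubated with compound 15 min before 400 uM selenite. A first-read NADPH fluorescence drop versus no-compound background flagged substrates.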
CtBP-E1A blk = qHTS Assay for Inhibitors of the CtBP/E1A Interaction; CtBP / adenovirus E1A interaction (AlphaScreen); AlphaScreen GST-E1A/His-CtBP binding, 1536-well; hits give low values; activity change, % (no concentration beside the values); actives 0.49% (n = 340,000); in the data active = activity change below about -65%; inconclusive = mostly about -30% to -63%
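Protein mix (5X: 125 nM each GST-E1A, His-CtBP) was incubated with pinned compound 2 h at 37 deg C in dark, in 50 mM Tris pH 8.0 buffer with 300 mM NaCl. Glutathione donor and nickel acceptor beads followed; AlphaScreen signal read after 1 h.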
Six1-Eya2 inh = qHTS Assay for Inhibitors of the Six1/Eya2 Interaction; AlphaScreen GST-Six1/His-Eya2 binding, biochemical; hits give low values; activity change, % (test concentration not listed); actives 0.56% (n = 360,000); AID 651725, 2012; in the data active = activity change below about -65%; inconclusive = mostly about -30% to -63%
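Compounds are tested against tagged Six1 and Eya2 proteins bridged by glutathione donor and nickel acceptor beads; after a one-hour incubation at 37 °C without light, AlphaScreen emission is recorded.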
Numbers stand for hits; 0 = inactive; ? = inconclusive; - = no result given; ! = not active in a repeat; [ ] = another dose, or the depositor's remark. Unless noted, calls come from the whole dose curve; as a rule, active = well fitted curve in the direction sought with a large enough effect; inconclusive = small, poorly fitted or top-dose-only effect, or another doubt; inactive = no such curve, though single readings can be large; an effect the other way counts as inactive or inconclusive.

SMILES | Eya2 inh | GALK inh | TrxR1 inh | TrxR1 substrate | CtBP-E1A blk | Six1-Eya2 inh
CCC/C=C1\CCCOC(C(=O)NCc2ccc(C)o2)(C(F)(F)F)C1 (stereo not given) | - | - | ? | 0 | - | -
O=C(O)C[C@@H]1C(=O)O[C@@H]2C(COC(=O)c3cc(O)c(O)c(O)c3)O[C@@H](OC(=O)c3cc(O)c(O)c(O)c3)[C@@H](OC(=O)c3cc(O)c(O)c4c3[C@H]1[C@H](O)C(=O)O4)[C@H]2OC(=O)c1cc(O)c(O)c(O)c1 (stereo not given in full) | 0 | 14.1µM | - | - | - | -
O=C(CCN1C(=O)/C(=C/c2ccco2)SC1=S)Nc1ccc(O)cc1C(=O)O | 0 | - | ? | 0 | 0 | -67.7
C[n+]1ccc(/C=C/c2cc[n+](C)c3ccccc23)c2ccccc21 | - | - | 0 | 0 | - | -
CSc1nc(O)c(C(c2ccc(F)cc2)c2c(O)nc(SC)[nH]c2=O)c(=O)[nH]1 | - | - | ? | 0 | 0 | 0
CCCCCS(=O)(=O)c1oc(-c2cccs2)nc1S(=O)(=O)c1ccc(C)cc1 | - | - | 1.58µM | 0 | - | -
COc1ccccc1CNC(=O)c1ccc(N2CCCC2)c(NC(=O)NCCC(C)C)c1 | - | - | 0 | 0 | - | -
CCc1ccccc1NC(=O)CN(C)S(=O)(=O)c1ccc(-c2ccc(=O)[nH]n2)s1 | 0 | 0 | 0 | 0 | 0 | 0
Cc1ccccc1CN1CCNC(=O)C1CC(=O)O (stereo not given) | 0 | 0 | 70.8µM | 0 | 0 | 0
COc1ccc(OC)c(NS(=O)(=O)c2cc3c(cc2Cl)N(C(C)=O)CCO3)c1 | - | - | 17.8µM | 0[11.4 µM] | - | -
CSC1=C(C#N)C(c2ccccc2Cl)C2=C(N1)c1ccccc1C2=O (stereo not given) | 0 | - | 50.1µM | 0 | 0 | 0
N#Cc1cccc2c1-c1ccccc1/C2=N/NC(N)=S | 0 | 0 | ? | 0 | 0 | ?
O=C1NC(=O)/C(=C/c2ccc(N3CCOCC3)o2)N1 | 0 | 0 | ? | 0 | 0 | 0
O=C(Nc1nc(-c2ccccn2)cs1)c1ccc(Br)s1 | 0 | 0 | 0 | 0 | -71 | ?
Cc1cccc(NC(=O)c2ccc(F)c(S(=O)(=O)NCc3ccco3)c2)c1 | 0 | 0 | 79.4µM | 0 | 0 | 0
O=C1C(SCCO)=C(SCCO)C(=O)c2ccccc21 | 50.1µM! | - | 15.8µM | 10µM | ? | 0
O=C(NC1=C(NC2CCS(=O)(=O)C2)C(=O)c2ccccc2C1=O)c1ccccc1 (stereo not given) | 0 | 0 | 50µM | 32µM | 0 | 0
CCOC(=O)C1=C(C)N=c2s/c(=C/c3cccc([N+](=O)[O-])c3O)c(=O)n2C1c1cc(OC)c(OC)c(OC)c1 (stereo not given) | 0 | - | 0 | 0 | -80 | -70
COc1ccc(C)cc1NC(=O)CN1c2ccccc2S(=O)(=O)c2ccccc21 | - | - | 0 | 0 | - | -
COc1ccc(CNC(=O)CCCN2C(=O)CSc3c2c(C)nn3-c2ccccc2)cc1 | - | - | 0 | 0 | - | -
CCOc1ccc2c(ccc(/C=C/c3cc(C)c4cccnc4c3O)[n+]2C)c1 | - | - | 0 | 0[11.4 µM] | -94 | -90
Cc1cc(C)cc(-c2nnc(SCC(=O)Nc3cc(C)on3)o2)c1 | 0 | - | 0 | 0 | -65.4 | ?
CN(C)S(=O)(=O)c1ccc(C(=O)Oc2cc(=O)[nH]c3ccccc23)cc1 | 0 | 0 | 14µM | 0 | 0 | 0
CCOC(=O)c1oc2ccccc2c1NC(=O)c1ccco1 | 0 | 0 | 0 | 0 | 0 | 0
CC(C)(C)n1ncc2c(=O)n(Cc3cccc(-c4ccccc4)c3)cnc21 | - | - | 0 | 0 | - | -
SMILES | Eya2 inh | GALK inh | TrxR1 inh | TrxR1 substrate | CtBP-E1A blk | Six1-Eya2 inh
N#CC(C#N)=Cc1cc2ccccc2nc1N1CCCCC1 | 0 | 0 | 18µM | 0 | 0 | 0
COc1ccccc1Nc1ccc([N+](=O)[O-])cc1N | 0 | 0 | 0 | 0 | 0 | 0
COc1cc2nc(N3CCOCC3)nc(NC(C)C)c2cc1OC | - | - | 0 | 0 | - | -
O=C(CSc1ccc(-c2ccco2)nn1)Nc1ccc(F)cc1 | 0 | 0 | 31.6µM | 0 | 0 | 0
Oc1c(C(Nc2cccnc2)c2ccc(C(F)(F)F)cc2)ccc2cccnc12 (stereo not given) | - | - | ? | 0 | - | -
O=C(CCN1CCN(c2ccccc2)CC1)N/N=C/c1ccccc1O | 0 | 0 | 0 | 0 | 0 | -69.6
COc1ccc(C2C(O)C(c3c[nH]c4ccccc34)=NN2C(=O)CCl)cc1 (stereo not given) | 0 | 0 | 13µM | 0 | 0 | 0
Cc1c(Cl)sn(-c2ccc(Cl)cc2)c1=O | 0 | 0 | 5.01µM | 0 | 0 | 0
CCOc1c(Cl)cc(CNc2ccc(N3CCCC3)cc2)cc1OC | 0 | 0 | 13µM | 0 | 0 | ?
COc1ccc(N2C(=O)CC(Sc3nnnn3-c3ccc(F)cc3)C2=O)cc1 (stereo not given) | 0 | 0 | ? | 0 | 0 | 0
COc1ccc(-c2coc3c(C)c4oc(=O)c(CCC(=O)O)c(C)c4cc23)cc1 | 0 | 0 | 0 | 0 | -72 | -77
Cc1noc(/C=C/c2ccco2)c1S(=O)(=O)N1CCC(C(=O)N(C)Cc2ccccc2)CC1 | 0 | 0 | 71µM | 0 | 0 | 0
Cc1ccc(S(=O)(=O)CCC(=O)N2CCN(c3ccc(Cl)cc3)CC2)cc1 | 0 | 0 | 50µM | 0 | 0 | 0
O=C(CSc1nc2c([nH]c3ccccc32)c(=O)n1-c1ccccc1F)Nc1ccccc1C(F)(F)F | - | - | 0 | 0 | - | -
CN1CCCN(S(=O)(=O)c2ccccc2)CC1 | 0 | 0 | 0 | ? | 0 | 0
COc1ccc(C)cc1NC(=O)CSc1ccc(-c2ccccn2)nn1 | 0 | 0 | 0 | 0 | -85.1 | -82.6
CCC(=O)OCCNc1cc(Sc2nccn2C)c2nonc2c1[N+](=O)[O-] | 0 | 0 | 0.28µM | 0 | 0 | 0
O=C(NNC(=S)NC(=O)c1ccccc1)c1ccc([N+](=O)[O-])cc1 | 0 | 0 | ? | 0 | - | 0
O=c1c2ccccc2nc2c3ccccc3c(NCc3ccccn3)nn12 | 0 | 0 | 0 | 0 | -68.8 | ?
O=C(COc1ccc(F)cc1)NCC(c1ccc(Cl)cc1)N1CCCCC1 (stereo not given) | - | - | 0 | 0 | - | -
CCOc1ccccc1NC(=O)C(C)n1nnc2sc3c(c2c1=O)CCCC3 (stereo not given) | - | - | 0 | 0 | - | -
COc1ccc(CNC(=O)CCCc2nnc3n(CCC(C)C)c(=O)c4sccc4n23)cc1 | - | - | 0 | 0 | - | -
CC(C)CCSc1cc(NCCO)c([N+](=O)[O-])c2nonc12 | 0 | 0 | 3.5µM | 0 | 0 | 0
CC1CCCCC1NC(=O)COC(=O)c1c2c(nc3ccccc13)/C(=C\c1ccco1)CC2 (stereo not given) | - | - | 14µM | 0 | 0 | ?
Oc1c(Cl)cc(Cl)cc1Sc1cc(Cl)cc(Cl)c1O | 0 | - | - | - | - | -
Cc1ccc(C)c(Nc2nc3ccccc3[nH]2)c1 | - | - | 0 | 0 | 0 | 0
COc1ccc(C2=NN(C(C#N)c3ccc(OC)c(OC)c3)C(c3ccccc3)C2)cc1 (stereo not given) | 0 | 0 | ? | 0 | 0 | 0

Screening results (PubChem)
